From PubChem BioAssay (NCI)
“And” between values parts separate entries of the source, which are not always exact repeats. Equal entries are not always repeated. The panel holds about 83,000 compounds, 20% with a hit somewhere; the sample as a whole holds those more often.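 48-hour exposure, single concentration, 96-well plates; percent growth endpoint where 0 means no net growth. Active: below 10.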 The source made the active and inactive calls.

Experiments:
Test in all cases: NCI-60 one-dose screen, 48 h (100 = growth as untreated, 0 = no growth, -100 = all killed)
Conditions in all cases: 10 µM unless noted
SK-MEL-2 melanoma = tested on: SK-MEL-2 melanoma
EKVX NSCLC = tested on: EKVX NSCLC
SN12C renal = tested on: SN12C renal
UO-31 renal = tested on: UO-31 renal
TK-10 renal = tested on: TK-10 renal
ACHN renal = tested on: ACHN renal
CAKI-1 renal = tested on: CAKI-1 renal
A498 renal = tested on: A498 renal
CCRF-CEM leukemia = tested on: CCRF-CEM leukemia
MOLT-4 leukemia = tested on: MOLT-4 leukemia
SR leukemia = tested on: SR leukemia
RPMI-8226 leukemia = tested on: RPMI-8226 leukemia
OVCAR-8 ovarian = tested on: OVCAR-8 ovarian
OVCAR-5 ovarian = tested on: OVCAR-5 ovarian
SK-OV-3 ovarian = tested on: SK-OV-3 ovarian
IGROV1 ovarian = tested on: IGROV1 ovarian
OVCAR-3 ovarian = tested on: OVCAR-3 ovarian
HS 578T breast = tested on: HS 578T breast
NCI/ADR-RES ovarian = tested on: NCI/ADR-RES ovarian
OVCAR-4 ovarian = tested on: OVCAR-4 ovarian

Measured: growth

CNC(=O)c1cccc(-c2ccc3c(N4CCOC[C@@H]4C)nc(N4CCOC[C@@H]4C)nc3n2)c1
inactive: CCRF-CEM leukemia 28% and 20.3%
12.5% (inactive) and 5.62% (active): SN12C renal
4.95% (active) and 11.5% (inactive): OVCAR-3 ovarian
active: SK-MEL-2 melanoma -8.99% | EKVX NSCLC -5% and 2.98% | UO-31 renal -3.68% and -24.2% | TK-10 renal -11.3% and -31.2% | ACHN renal 0.741% and -1.46% | CAKI-1 renal 9.85% and -15.3% | A498 renal -35.6% and -37.8% | SR leukemia 9.14% and 1.3% | RPMI-8226 leukemia 3.4% and 4.33% | OVCAR-8 ovarian -4.37% and -7.81% | OVCAR-5 ovarian 8.26% and -3.61% | SK-OV-3 ovarian -23% and -36.9% | IGROV1 ovarian -16.6% and -36.1% | HS 578T breast -31.1% | NCI/ADR-RES ovarian 1.66% and -15.6%
16.8% (inactive) and 8.62% (active): MOLT-4 leukemia

Cc1nnc(NC/C=C/c2ccccc2)s1
inactive: SK-MEL-2 melanoma 122% | EKVX NSCLC 101% | SN12C renal 105% and 108% | UO-31 renal 87.1% and 91.2% | TK-10 renal 96.4% and 111% | ACHN renal 103% and 112% | CAKI-1 renal 112% | A498 renal 96.1% | CCRF-CEM leukemia 113% | MOLT-4 leukemia 92.8% and 111% | SR leukemia 113% | RPMI-8226 leukemia 102% and 118% | OVCAR-8 ovarian 102% | OVCAR-5 ovarian 112% | SK-OV-3 ovarian 98.4% and 118% | IGROV1 ovarian 112% and 114% | OVCAR-3 ovarian 99.7% | HS 578T breast 122% and 105% | NCI/ADR-RES ovarian 103% and 102%

O=C(Nc1ccc(Cl)cc1)c1cc2ccccc2cc1O
10.9% (inactive) and 4.71% (active): UO-31 renal
active: SN12C renal 8.95% and -2.39% | A498 renal -5.52% | MOLT-4 leukemia 4.27% and -8.37% | RPMI-8226 leukemia -10.7% and -29%
14.4% (inactive) and 5.62% (active): OVCAR-3 ovarian
15.8% (inactive) and -13.9% (active): SR leukemia
53.3% (inactive) and 8.41% (active): TK-10 renal
34.5% (inactive) and -23.4% (active): CAKI-1 renal
15.8% (inactive) and 4.92% (active): HS 578T breast
26.1% (inactive) and -5.89% (active): OVCAR-8 ovarian
inactive: EKVX NSCLC 15.3% and 14.6% | ACHN renal 30.3% and 31.2% | CCRF-CEM leukemia 17.8% | OVCAR-4 ovarian 34.5% and 20.9% | SK-OV-3 ovarian 18.9% | IGROV1 ovarian 23.3% and 21.8%
36.9% (inactive) and 7.35% (active): SK-MEL-2 melanoma

CC(C)(C)c1ccc(O)c(CNC2CCCCC2)c1
inactive: SK-MEL-2 melanoma 94.6% | EKVX NSCLC 108% | SN12C renal 102% and 91.4% | UO-31 renal 65.7% and 78.9% | TK-10 renal 92.4% | ACHN renal 116% and 91.3% | CAKI-1 renal 111% and 97.5% | A498 renal 110% and 91.8% | CCRF-CEM leukemia 91.8% and 86.6% | MOLT-4 leukemia 98.1% and 81.2% | SR leukemia 80% and 83.5% | RPMI-8226 leukemia 82% and 74.9% | OVCAR-8 ovarian 101% and 88.9% | OVCAR-5 ovarian 106% and 93% | SK-OV-3 ovarian 108% and 97.8% | OVCAR-3 ovarian 111% and 92.8% | HS 578T breast 89.2% and 89.9% | NCI/ADR-RES ovarian 98.5%

CN(C)c1ccc(C(Cc2ccc3ccccc3n2)Cc2ccc3ccccc3n2)cc1
2.9% (active) and 56.3% (inactive): UO-31 renal
inactive: SK-MEL-2 melanoma 70% and 88.5% | EKVX NSCLC 49.2% and 72.9% | SN12C renal 48.7% and 81.6% | TK-10 renal 74.1% and 121% | ACHN renal 50.5% and 89.6% | CAKI-1 renal 26.1% and 74.9% | A498 renal 33.7% and 59.3% | CCRF-CEM leukemia 41.7% and 67.4% | MOLT-4 leukemia 11.4% and 74.6% | SR leukemia 39.5% and 71% | RPMI-8226 leukemia 25.4% and 51.4% | OVCAR-8 ovarian 46.5% and 91.9% | OVCAR-5 ovarian 58.7% and 88.9% | SK-OV-3 ovarian 77.5% and 99.6% | IGROV1 ovarian 36% and 90.3% | OVCAR-3 ovarian 55.2% and 79.8% | HS 578T breast 70% and 93% | NCI/ADR-RES ovarian 37.5% and 76.3%

c1ccc(N(c2ccccc2)c2ccccc2)cc1
inactive: SK-MEL-2 melanoma 99.8% | EKVX NSCLC 101% | SN12C renal 106% | UO-31 renal 86.8% | TK-10 renal 98.9% | ACHN renal 103% | CAKI-1 renal 90.3% | A498 renal 117% | CCRF-CEM leukemia 98% | MOLT-4 leukemia 95.4% | SR leukemia 79.3% | RPMI-8226 leukemia 100% | OVCAR-8 ovarian 97.5% | OVCAR-5 ovarian 104% | OVCAR-4 ovarian 114% | IGROV1 ovarian 104% | OVCAR-3 ovarian 112% | HS 578T breast 110% | NCI/ADR-RES ovarian 105%

COc1ccc2c(=O)cc(-c3ccccc3)[nH]c2c1
41.7% (inactive) and 8.7% (active): UO-31 renal
inactive: EKVX NSCLC 48.9% and 18.9% | SN12C renal 45.7% and 42.7% | TK-10 renal 48.4% and 63.7% | ACHN renal 54.4% and 51.9% | CAKI-1 renal 24.6% | A498 renal 50.7% | CCRF-CEM leukemia 14% and 12.2% | OVCAR-5 ovarian 49.4% and 46.3% | HS 578T breast 31.5% and 58.9%
21.8% (inactive) and 2.02% (active): RPMI-8226 leukemia
5.46% (active) and 23.9% (inactive): SK-OV-3 ovarian
17.5% (inactive) and 8.21% (active): OVCAR-8 ovarian
31.4% (inactive) and -8.1% (active): SK-MEL-2 melanoma
active: SR leukemia 4.49% | OVCAR-3 ovarian -47.7% and -45.4% | NCI/ADR-RES ovarian -12.9%
26.9% (inactive) and 6.72% (active): MOLT-4 leukemia

O=C(N/N=C/c1ccc2c(c1)OCO2)c1ccncc1
inactive: SK-MEL-2 melanoma 110% and 108% | EKVX NSCLC 104% and 101% | SN12C renal 94.4% and 98.4% | UO-31 renal 82.8% and 79.4% | TK-10 renal 91.2% and 111% | ACHN renal 107% and 103% | CAKI-1 renal 97.2% and 97.5% | A498 renal 98% and 94% | CCRF-CEM leukemia 113% and 101% | MOLT-4 leukemia 133% | SR leukemia 113% and 134% | RPMI-8226 leukemia 111% and 103% | OVCAR-8 ovarian 100% and 109% | OVCAR-4 ovarian 103% and 98.7% | SK-OV-3 ovarian 101% and 104% | IGROV1 ovarian 88.7% and 86.6% | OVCAR-3 ovarian 106% and 96.5% | HS 578T breast 103% and 102% | NCI/ADR-RES ovarian 101% and 106%

COc1ccccc1NC(=O)OCC#CCOC(=O)Nc1ccccc1OC
inactive: SK-MEL-2 melanoma 95.2% and 95% | EKVX NSCLC 99% and 96.1% | SN12C renal 107% and 92.4% | UO-31 renal 71.4% and 80.2% | TK-10 renal 99.2% and 91.2% | ACHN renal 104% and 100% | CAKI-1 renal 94.3% and 88.6% | A498 renal 87.5% and 92.8% | CCRF-CEM leukemia 83.1% and 91.5% | MOLT-4 leukemia 72.4% | SR leukemia 88% and 61.5% | RPMI-8226 leukemia 90.2% and 72.3% | OVCAR-8 ovarian 106% and 97.6% | OVCAR-5 ovarian 98.9% and 98.3% | SK-OV-3 ovarian 104% and 94.8% | OVCAR-3 ovarian 127% and 86.4% | HS 578T breast 99.7% and 76.3%
